Assay outcomes as filed in PubChem BioAssay.
LYPLA2 counter = blocks human lysophospholipase 2, a PME1 counter-screen | recombinant LYPLA2, FP-Rh probe fluorescence polarization | inhibition, % at 5.9 µM | 320,000 compounds, 0.38% hits | O95372;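 active means inhibition above the screen-wide mean plus 3 SD, limit set per campaign, cut at about 26% in these data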;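 further: 0% = LYPLA2 with DMSO and 100% = wells lacking LYPLA2 enzyme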
Target sequence (O95372 whole entry, looked up): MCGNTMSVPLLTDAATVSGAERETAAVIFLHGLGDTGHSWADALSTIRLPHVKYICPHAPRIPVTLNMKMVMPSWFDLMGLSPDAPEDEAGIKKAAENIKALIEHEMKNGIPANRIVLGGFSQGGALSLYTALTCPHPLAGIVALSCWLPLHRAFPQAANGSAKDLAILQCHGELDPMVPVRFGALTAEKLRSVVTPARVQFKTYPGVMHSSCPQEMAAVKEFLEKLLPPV
Fam108B inh = blocks mouse Fam108B hydrolase in RBBP9 counter-screen; recombinant Fam108B, FP-Rh probe fluorescence polarization; 300,000 compounds, 0.33% hits; inhibition, % at 9.51 µM;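 active means inhibition above the screen mean inhibition plus 3 SD, computed separately per campaign, cut at about 18% in these data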;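 further: inhibitors lower polarization as less probe binds the enzyme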
PME-1 inh = blocks human protein phosphatase methylesterase 1 | recombinant PME-1, FP-Rh probe fluorescence polarization | inhibition, % at 5.9 µM | 320,000 compounds, 0.53% hits | AID 2130;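 active means inhibition above the campaign mean of all compounds plus 3 SD, cut at about 26% in these data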;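 further: competitive labeling of PME-1 active site by serine hydrolase directed probe; 0% = PME-1 with DMSO and 100% = wells lacking PME-1 enzyme; inhibitors block probe labeling so polarization falls and inhibition rises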
PREPL inhibitor = inhibitors of human prolyl oligopeptidase-like enzyme PREPL; Q4J6C6; recombinant PREPL, fluorescence polarization activity-based probe; inhibition, % at 5.96 µM; 320,000 compounds, 0.68% hits; in the data active means inhibition above about 43%;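 further: 0% = enzyme with DMSO and 100% = wells lacking enzyme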
LYPLA1 inh = blocks human lysophospholipase 1, a PME1 counter-screen; O75608; inhibition, % at 5.9 µM; 320,000 compounds, 0.16% hits; AID 2174; recombinant LYPLA1, FP-Rh probe fluorescence polarization;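 active means inhibition above the mean of all tested compounds plus 3 SD, set per campaign, cut at about 14% in these data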;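 further: inhibitors block serine hydrolase probe labeling of LYPLA1 so polarization falls; 0% = enzyme with DMSO and 100% = wells lacking LYPLA1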
Target sequence (O75608 whole entry, looked up): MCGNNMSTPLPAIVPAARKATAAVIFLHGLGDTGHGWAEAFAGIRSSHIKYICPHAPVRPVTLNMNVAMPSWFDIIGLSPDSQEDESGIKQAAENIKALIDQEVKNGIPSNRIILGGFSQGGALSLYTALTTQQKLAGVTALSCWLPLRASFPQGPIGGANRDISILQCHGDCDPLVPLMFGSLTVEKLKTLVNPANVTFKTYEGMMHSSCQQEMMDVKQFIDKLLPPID
Fam108b confirm = Fam108b (mouse) hydrolase inhibition, confirmation assay. 930 compounds, 44% hits. recombinant Fam108b, FP-Rh probe fluorescence polarization. inhibition, % at 9.51 µM. shares compounds with Fam108B inh;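 active means inhibition above a limit from the primary screen, the mean over all compounds plus 3 SD, cut at about 19% in these data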;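 further: 0% = median of active Fam108b wells and 100% = catalytically dead S170A mutant; inhibitors free the probe so polarization falls as inhibition rises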
Fam108b inh = mouse ABHD17B inhibition. inhibition, % at 20 µM. shares compounds with Fam108B inh. AID 588649. recombinant Fam108b, gel-based ABPP, fluorophosphonate probe. 260 compounds, 44% hits; in the data active means inhibition above about 40%
* hit, by the source's call; · = not tested or not shown. Shown are actives, neighbours in structure and some others; about 1.3% of the full set was active somewhere.

SMILES | LYPLA2 counter | Fam108B inh | PME-1 inh | PREPL inhibitor | LYPLA1 inh | Fam108b confirm | others
COc1cccc(/C=N/Nc2nc3ccccc3n3cnnc23)c1 | -2 | 2 | -14 | 30 | -2 | ·
CCSc1ccccc1C(=O)NCCCn1ccnc1 | -1 | -1 | 0 | 12 | 1 | ·
O=C(c1ccccc1F)N1CCN(Cc2nc3sc4c(c3c(=O)[nH]2)CCCC4)CC1 | -3 | 0 | 27* | 14 | 0 | ·
Cc1ccc2nc(/C(C#N)=C/c3ccc(O)c(O)c3)[nH]c2c1 | -16 | 31* | 29* | 33 | -19 | 17
CCOC(=O)CSc1nc2c(sc(=S)n2-c2ccccc2OC)c(=O)n1Cc1ccco1 | -4 | 19* | 26 | 6 | -3 | 7
Cc1cc(SCC(=O)c2ccc(O)c(O)c2)n2nc(C)c(-c3ccccc3)c2n1 | 7 | 18* | 15 | 42 | -17 | -16
COC1=CC(=O)C(O)=C(CCCCCCCC=CCCCCCCCC2=C(O)C(=O)C=C(OC)C2=O)C1=O | · | · | · | · | · | · | Fam108b inh=35
Cc1cccc(NC(=O)c2ccc(S(=O)(=O)N3CCC(C)CC3)cc2)n1 | 1 | 2 | 5 | -3 | -1 | ·
CN(c1ccccc1)c1ccc(/C=C(\CCC(=O)O)c2nc3ccccc3s2)cc1[N+](=O)[O-] | 23 | 20* | 11 | 21 | 6 | 14
O=C(CN1CCCc2ccccc21)N/N=C/c1c(O)ccc2ccccc12 | -1 | 43* | 31* | 34 | -12 | 16
Cc1oc(-c2ccc(Cl)cc2)nc1CN1CCC(C(=O)NCc2cccnc2)CC1 | -1 | -1 | 0 | 12 | -3 | ·
O=C(COC(=O)CNC(=O)c1ccc(Cl)cc1)Nc1cccc(S(=O)(=O)N2CCCC2)c1 | 2 | 64* | -2 | 10 | 1 | -5
CC(CCc1ccccc1)NCc1cccc2ccccc12 (configuration not stated) | -1 | 2 | 2 | -29 | 1 | ·
O=C(N/N=C/c1c[nH]c2ccccc12)c1ccn(Cc2ccc(Cl)cc2Cl)n1 | 1 | 21* | 17 | 33 | -10 | 0
Cc1cc(SCC(=O)c2cccs2)nc2ccccc12 | -9 | -7 | 1 | 3 | -7 | ·
CC(=O)c1c(C)[nH]c(C(=O)Nc2nc(-c3ccc(-c4ccccc4)cc3)cs2)c1C | -24 | 14 | -39 | 8 | -34 | ·
COc1ccc(C(=O)NNC(=O)CCc2ccccc2OC)cc1 | 1 | -1 | 0 | 2 | -3 | ·
O=C(COC(=O)CCC(=O)c1cccs1)NC1CCCCC1 | -1 | · | 3 | 2 | 2 | ·
C1CCC(c2nn3c(-c4n[nH]c5c4CCC5)nnc3s2)CC1 | 1 | 5 | 0 | 0 | -2 | ·
Nc1nc2ccccc2n1N=Cc1ccc(Br)cc1 | · | · | · | · | · | · | Fam108b inh=0
c1ccc(CN(Cc2ccccc2)c2ncnc3c2nnn3Cc2ccccc2)cc1 | -7 | 1 | 3 | 0 | -4 | ·
COc1cc(/C=N/Nc2nc3ccccc3s2)cc([N+](=O)[O-])c1O | 5 | 21* | 62* | 17 | 9 | 12
NC(=O)c1cc(S(=O)(=O)NCCCc2ccccc2)cs1 | 4 | -1 | 1 | -29 | -1 | ·
N#Cc1ccccc1Cn1c(=O)n(-c2ccc(CC(=O)NCc3ccco3)cc2)c(=O)c2sccc21 | -3 | -1 | 37* | -1 | -2 | ·
CSc1ncccc1C(=O)OCC(=O)Nc1ccc(S(=O)(=O)N2CCCC2)cc1 | -5 | -1 | 6 | 0 | -2 | ·
SMILES | LYPLA2 counter | Fam108B inh | PME-1 inh | PREPL inhibitor | LYPLA1 inh | Fam108b confirm | others
COC(=O)[C@@]1(Cc2ccc(OC)cc2)[C@H]2c3cc(C(=O)N4CCCC4)n(CCSCCO)c3C[C@H]2CN1C(=O)c1ccccc1 | 0 | 5 | -1 | 19 | 2 | ·
O=C(COc1ccccc1[N+](=O)[O-])N/N=C/c1ccc(OC(=O)c2ccco2)cc1 | -2 | -9 | -6 | 62* | -6 | ·
Cc1ccc(C)c(-n2c3nc(=O)[nH]c(=O)c-3cc3cc([N+](=O)[O-])ccc32)c1 | 10 | 26* | 36* | 20 | 6 | 35* | Fam108b inh=70*
O=C1NC(=S)/C(=C\c2ccc(-c3ccccc3Cl)o2)S1 | 11 | 29* | 37* | 33 | 10 | 45* | Fam108b inh=65*
COc1cccc(/C=N/Nc2ncnc3scc(-c4ccccc4)c23)c1O | -2 | 23* | 17 | 29 | 1 | 3
N#Cc1c(NC(=O)c2ccc(Br)o2)n(-c2ccccc2)c2nc3ccccc3nc12 | 1 | 33* | 17 | 5 | 0 | 34* | Fam108b inh=0
Cc1cccc2c(N=O)c(O)[nH]c12 | 12 | 27* | 53* | 41 | 7 | 24*
O=C(NCC(=O)N1CCN(C/C=C/c2ccccc2)CC1)c1ccc(Br)cc1 | · | · | · | 20 | · | ·
N#CC1=C(c2ccccc2)/C(=C/c2ccccc2)OC1=O | 4 | 19* | 11 | 0 | 8 | 23*
O=C(NCc1ccco1)c1ccc2c(c1)C(=O)N(Cc1ccccc1)C2=O | 4 | 6 | 7 | 18 | 0 | ·
COc1ccc(OC)c2c1C(=O)C(Cl)=C(Cl)C2=O | 6 | -1 | 3 | 2 | 3 | ·
Oc1ccccc1N=Nc1nc(-c2ccccc2)c(-c2ccccc2)[nH]1 | -3 | 17 | 35* | 15 | -12 | ·
CSc1ncc(S(=O)(=O)c2ccccc2)c(=O)[nH]1 | -3 | -1 | -1 | 1 | -1 | ·
O=C(N/N=C/c1ccc(O)c(O)c1)c1ccc(CSc2cccc3cccnc23)cc1 | 8 | 43* | 54* | 26 | -7 | 26*
O=C(COc1ccccc1Cl)NC1CC1 | 1 | 4 | 5 | -7 | -2 | ·
Oc1ccc(N=Cc2ccc(OCc3ccccc3)cc2)cc1 | 11 | 20* | 27* | 24 | 3 | 0
COC(=O)C1=C(C)NC(C)=C(C(=O)OC)C1C(=O)OC(C)C(=O)c1ccccc1 (configuration not stated) | 3 | -3 | -4 | 4 | -1 | ·
COc1cccc(C=NNc2nc(Nc3ccc([N+](=O)[O-])cc3)nc(N3CCCC3)n2)c1O | · | · | · | · | · | · | Fam108b inh=90*
C=C(C)Cn1c(SCC)nc2ccccc2c1=O | -1 | 3 | -6 | -13 | -2 | ·
CC(=O)C1=C(C)Nc2ncnn2C1c1ccc(Br)cc1 (configuration not stated) | -1 | -2 | -3 | -12 | 0 | ·
Cc1ccc(NC(=O)CN(C)C(=O)CSc2nnc(C)s2)cc1 | · | · | · | -1 | · | ·
O=C(N/N=C/c1ccc(OCc2ccccc2)cc1)c1ccncc1 | 1 | -1 | -5 | 14 | -1 | ·
CCCN1CCN(CCCNC(=O)Cn2nc(C)n3c(cc4cc(F)ccc43)c2=O)CC1 | 4 | -1 | -4 | 11 | 4 | ·
